Screening data deposited in PubChem BioAssay by several laboratories.
Mtb hypoxia inh = PubChem AID 1159583; M. tuberculosis hypoxia-regulated fluorescent reporter, fluorescence; fluorescence inhibition, % (no concentration beside the values); 300,000 compounds, 0.1% hits; in the data active = fluorescence inhibition mostly above about 23%, no sharp cut-off; inactive = mostly below about 17%
BJeLR viability = MLPCN primary cell-based screen for lethality selective to Ras in HRASV12 cells; BJeLR (HRASV12) viability, CellTiter-Glo ATP luminescence, 48 h; inhibition, % (concentration not given with the values); 300,000 compounds, 0.17% hits; in the data active = inhibition above about 50%
CCHF vOTU inh-1 = CCHFV vOTU protease inhibitors, primary screen, biochemical, Pep-AMC substrate, fluorescence; inhibition, % at 11.5 µM; 370,000 compounds, 0.55% hits; also: 0% = vehicle wells with enzyme and 100% = no enzyme wells
RecA intein inh = Mtb RecA intein splicing inhibitors, primary screen, biochemical, fluorescence, HTS | cell-free RecA intein splicing | inhibition, % (no concentration beside the values) | 290,000 compounds, 0.75% hits; in the data active = inhibition above about 30%;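 also: 0% = vehicle wells and 100% = reference inhibitor control wells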
Target sequence (P9WHJ3 whole entry, looked up): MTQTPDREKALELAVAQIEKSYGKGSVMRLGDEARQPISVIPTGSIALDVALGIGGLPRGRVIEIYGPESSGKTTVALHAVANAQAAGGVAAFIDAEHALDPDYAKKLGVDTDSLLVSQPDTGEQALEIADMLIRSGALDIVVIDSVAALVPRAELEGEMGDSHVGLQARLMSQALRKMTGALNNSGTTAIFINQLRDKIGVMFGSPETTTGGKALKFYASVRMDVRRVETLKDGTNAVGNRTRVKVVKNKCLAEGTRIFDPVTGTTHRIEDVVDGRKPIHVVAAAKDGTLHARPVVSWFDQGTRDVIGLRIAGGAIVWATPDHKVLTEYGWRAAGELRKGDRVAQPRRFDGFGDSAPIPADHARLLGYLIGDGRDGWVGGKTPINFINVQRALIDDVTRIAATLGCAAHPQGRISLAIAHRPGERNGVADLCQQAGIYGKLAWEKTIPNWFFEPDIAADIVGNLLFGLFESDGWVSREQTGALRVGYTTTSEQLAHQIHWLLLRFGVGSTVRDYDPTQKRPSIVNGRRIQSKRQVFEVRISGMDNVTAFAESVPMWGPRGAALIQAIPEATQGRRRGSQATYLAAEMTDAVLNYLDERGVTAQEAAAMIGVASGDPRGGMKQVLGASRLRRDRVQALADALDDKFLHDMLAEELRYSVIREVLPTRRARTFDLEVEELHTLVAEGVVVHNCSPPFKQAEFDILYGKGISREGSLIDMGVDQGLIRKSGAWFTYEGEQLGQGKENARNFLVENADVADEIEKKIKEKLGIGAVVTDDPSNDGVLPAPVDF
Sa ugtP lethal = growth inhibition of ugtP-null S. aureus, primary screen, RN4220 ugtP deletion, OD600; 16 h; growth inhibition, % (no concentration beside the values); 330,000 compounds, 0.54% hits; in the data active = growth inhibition above about 68%;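 also: plate controls were untreated wells for no effect and antibiotic for full effect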
Sa RN4220 lethal = growth inhibition of S. aureus RN4220, primary screen, OD600; 16 h; inhibition, % (no concentration beside the values); 330,000 compounds, 0.33% hits; in the data active = inhibition above about 85%;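 also: plate controls were untreated cells for no effect and reference antibiotic for full effect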
CCHF vOTU inh-2 = CCHFV vOTU protease inhibitors, confirmation, biochemical, Pep-AMC substrate, fluorescence; inhibition, % at 11.5 µM; Recombinant CCHFV vOTU; shares compounds with CCHF vOTU inh-1; 1,900 compounds, 17% hits; AID 686976, 2013
* = called active by the depositor; . = not tested or not shown. This is a sample that favours compounds with a hit; in the whole collection about 1.6% have one here. Rule as the data show it, unless noted: active = inhibition above about 30%; inactive = the rest.

SMILES	Mtb hypoxia inh	BJeLR viability	CCHF vOTU inh-1	RecA intein inh	Sa ugtP lethal	Sa RN4220 lethal	CCHF vOTU inh-2
COc1cccc(NC2=C(NCCO)C(=O)c3ccccc3C2=O)c1	12	-2	35*	11	11	26	-2
N#CCCN(C(=O)COC(=O)CCc1c[nH]c2ccccc12)c1ccccc1	5	-7	36*	-1	10	2	-10
COc1ccc(/C=C2\C(=O)NC(=O)c3ccccc32)cc1OC	.	.	108*	.	.	.	103*
O=C(NCc1ccc(F)cc1)c1ccc(S(=O)(=O)Nc2cccc(C(F)(F)F)c2)cc1	3	-7	30*	5	-29	-5	-11
COCCNC(=O)[C@@]1(C)C=CC(Cc2ccccc2)N1C(=O)c1ccccc1 (some centres not stated)	-8	.	.	.	-1	1	.
N#C/C(=C\c1ccc[nH]1)C(=O)Nc1ccccc1F	7	.	15	-1	1	3	.
O=C(N/N=C/c1c(O)n(CCc2ccccc2)c(=O)[nH]c1=O)c1ccccc1O	-1	-2	32*	25	2	5	-8
CCOC(=O)C1=CCC(c2cc3ccc(OC)cc3n2C(=O)OC(C)(C)C)NC1 (configuration not stated)	.	.	34*	.	.	.	-6
Cc1cccc2c(=O)c(-c3ccc(Cl)cc3)c(NC(=O)c3ccco3)oc12	-6	7	30*	-2	-5	-1	-6
CCCC(C#CCCN1C(=O)c2ccccc2C1=O)=C1c2ccccc2C(=O)N1c1ccccc1	14	.	.	.	-4	3	.
CCOC(=O)c1ccc(N=C2C(=S)N(c3ccc(C(=O)OCC)cc3)C(=N)N2N=Cc2ccccc2)cc1	-16	.	.	.	-10	-3	.
CC(C)Cn1c(=O)c(C(=O)Nc2ccccc2S(N)(=O)=O)c(O)c2ccccc21	-8	5	18	1	62	82	.
O=C(Cc1cc(=O)[nH][nH]1)NN=C/C(Cl)=C/c1ccccc1	5	.	.	.	-9	-1	.
Cc1ccc(N=Cc2cc3c(cc2[N+](=O)[O-])OCO3)cc1[N+](=O)[O-]	10	-15	18	-1	6	2	.
CC(=O)N1C(C)C=C[C@]1(Cc1ccccc1)C(=O)NCc1cc(F)cc(C(F)(F)F)c1 (some centres not stated)	11	.	.	.	-6	8	.
OCCN(Cc1ccccc1)CC(O)COc1ccc(-c2ccccc2)cc1 (configuration not stated)	11	6	30*	.	5	0	-12
COc1cc(CNc2ncnc3c2ncn3[C@H]2CN(Cc3cccc(C(F)(F)F)c3)C[C@@H](CO)O2)cc(OC)c1OC	.	.	31*	.	.	.	-9
CC1CN(C(C)CO)C(=O)Cc2cc(NC(=O)Nc3ccc4c(c3)OCO4)ccc2OC1CN(C)S(=O)(=O)c1cccs1 (configuration not stated)	-21	.	.	.	-1	-1	.
Cc1nc(-[n+]2nc(-c3ccncc3)nn2-c2ccccc2)sc1C	.	.	44*	.	.	.	-4
COCCNC(=O)C1CC1C(NP(=O)(c1ccccc1)c1ccccc1)c1ccccc1 (configuration not stated)	3	.	.	.	0	5	.
CC(=O)Nc1ccc(OC(=O)c2cccs2)cc1	-3	1	21	8	-1	-3	.
COc1ccc(Nc2ncnc3c2oc2ccccc23)cc1	.	0	33*	1	.	.	-4
COC(=O)C1=CC(C(=O)OC)C2C3=C(C(=O)[C@@]2(C)NC(=O)c2ccccc2)C(C)n2c(=O)n(C)c(=O)n2C3C1 (some centres not stated)	5	.	.	.	3	3	.
Cc1ccc(NC(=O)CC(=O)Nc2ccc(C)c(C)c2)cc1C	.	10	14	-1	.	.	.
CC(C)C1C(C#N)=C(N)Oc2n[nH]c(C(C)(C)C)c21 (configuration not stated)	.	.	18	.	5	9	.
COC(=O)C(CC(C)C)NS(=O)(=O)c1ccccc1 (configuration not stated)	22	.	.	.	4	7	.
CC1(C)Nc2cccc3cccc(c23)N1	11	.	33*	.	-1	3	-104
CCc1nnc(N/N=C\c2ccc(OC(C)=O)c(OC)c2)n1N	.	0	66*	-1	.	.	-6
